Only some compounds are listed: those with a hit (about 1.3% of all), similar ones and a draw of the others.
GALK inhibitor – galactokinase (human) inhibition | P51570 | Purified GALK, Kinase-Glo residual ATP luminescence | Potency, µM (highest dose often 57.5 µM), actives largely listed as inhibitors | 0.007% of 270,000 active | AID 1868
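Human GALK (5 nM) with 35 uM ATP and 100 uM galactose in 20 mM HEPES pH 8.0, 5 mM MgCl2, 60 mM NaCl, 1 mM DTT, 0.01% BSA. After 1 h at room temperature, leftover ATP was read by Kinase-Glo Plus luminescence.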
IDH1 R132H inh – blocks human mutant IDH1 R132H enzyme | O75874 | IDH1-R132H enzyme, NADPH consumption, diaphorase/resazurin fluorescence | Potency, µM (titrated, usually from 76.6 µM), most hits filed as inhibitors | 0.093% of 390,000 active | AID 602179; note: nearly all actives have a fitted effect of over 65% in size
Target sequence (O75874 whole entry R132H, stated change not applied): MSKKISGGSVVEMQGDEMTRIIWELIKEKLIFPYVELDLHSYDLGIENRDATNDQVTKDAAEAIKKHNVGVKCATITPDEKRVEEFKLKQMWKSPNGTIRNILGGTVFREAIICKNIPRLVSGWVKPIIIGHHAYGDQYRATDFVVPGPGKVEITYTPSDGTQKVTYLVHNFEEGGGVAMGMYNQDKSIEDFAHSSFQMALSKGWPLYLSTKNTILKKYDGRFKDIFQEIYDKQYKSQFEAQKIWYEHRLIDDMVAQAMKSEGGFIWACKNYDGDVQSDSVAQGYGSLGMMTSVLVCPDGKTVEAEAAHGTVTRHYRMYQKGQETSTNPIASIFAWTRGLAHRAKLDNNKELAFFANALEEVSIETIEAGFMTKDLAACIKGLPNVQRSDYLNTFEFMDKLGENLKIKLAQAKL
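IDH1-R132H (0.5 ug/mL dispensed) in pH 7.5 Tris buffer was preincubated 30 min with compound, then given a substrate mix of 0.016 mM NADPH and 2 mM alpha-KG for 80 min at room temperature; remaining NADPH was read by diaphorase/resazurin fluorescence.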
TrxR1 substrate – rat thioredoxin reductase 1 substrate activity; O89049; purified TrxR1 substrate turnover, NADPH consumption readout; Potency, µM (highest dose often 114 µM); 0.01% of 390,000 active; AID 588456; note: nearly all actives have a fitted effect of over 50% in size
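Rat TrxR1, dispensed at 90 nM, was prereduced with 400 uM NADPH (final) for 5 min at ~22 deg C, then incubated with compound 15 min before 400 uM selenite. A first-read NADPH fluorescence drop versus no-compound background flagged substrates.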
rTrxR1 inhibitor – rat TrxR1 inhibition; O89049; recombinant rTrxR1, NADPH fluorescence consumption, selenite substrate; Potency, µM (series often up to 114 µM), actives largely listed as inhibitors; 1% of 390,000 active; AID 588453; note: nearly all actives have a fitted effect of over 65% in size
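Rat TrxR1 (90 nM in the dispensed reagent) was pre-reduced with 400 uM NADPH for 5 min at room temperature, then incubated with compound for 15 min. After 400 uM selenite was added, NADPH fluorescence (Ex 340/Em 450 nm) was followed for 8 min.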
PKM2 activator – increases activity of human pyruvate kinase M2. purified PKM2, Kinase-Glo ATP luminescence, activation; response scale: 0% is enzyme alone, no compound. AID 1631. Potency, µM (highest dose often 57.5 µM), most hits filed as activators. P14618. 0.34% of 260,000 active; note: nearly all actives have a fitted effect of over 55% in size
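Purified hPK-M2 (>95%) run at intermediate activity with 0.1 mM ADP and 0.5 mM PEP in 50 mM imidazole pH 7.2, KCl, MgCl2; 1 h room temperature. ATP formed read by Kinase-Glo luminescence; normalized to uninhibited and no-enzyme controls.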
Apoferritin bind – binds horse apoferritin like a general anesthetic; P02791; apoferritin/1-aminoanthracene competitive binding, fluorescence; Potency, µM (highest dose often 77.5 µM), most hits filed as inhibitors; 0.074% of 350,000 active; AID 485281; note: nearly all actives have a fitted effect of over 20% in size
Target sequence (P02791 2-175 limits assumed): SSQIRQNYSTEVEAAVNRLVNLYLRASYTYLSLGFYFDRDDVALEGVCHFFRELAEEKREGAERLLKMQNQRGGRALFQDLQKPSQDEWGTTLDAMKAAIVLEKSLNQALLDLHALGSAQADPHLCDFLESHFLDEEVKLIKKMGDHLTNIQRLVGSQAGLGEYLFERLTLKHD
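Horse-spleen apoferritin (10 uM) in 50% saturated 1-aminoanthracene in PBS was incubated 10 min at room temperature with compound. Fluorescence (ex 380, em 535 nm) was normalized to free and bound 1-AMA, with concentration-response fitted by a four-parameter Hill equation.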
Numbers stand for hits; – = inactive; ? = inconclusive; · = no result given; ! = not confirmed by another sample; [ ] = another dose, or the depositor's remark. Calls come from the whole dose curve; as a rule, active = well fitted curve in the direction sought with a large enough effect; inconclusive = small, poorly fitted or top-dose-only effect, or another doubt; inactive = no such curve, though single readings can be large; an effect the other way counts as inactive or inconclusive.

SMILES	GALK inhibitor	IDH1 R132H inh	TrxR1 substrate	rTrxR1 inhibitor	PKM2 activator	Apoferritin bind
Cc1ccc(C(=O)N/C(=C\c2ccc(-c3ccccc3[N+](=O)[O-])o2)C(=O)NCCCN2CCOCC2)cc1	–	–	–	40µM	·	–
Cc1ccc(S(=O)(=O)C(CNC(=O)C(=O)NCc2ccccc2C)c2cccs2)cc1 (configuration not stated)	·	–	–	–	·	–
Brc1ccc(Nc2c3c(nc4nncn24)CCC3)cc1	·	·	–	22µM	·	–
CCc1nnc(NC(=O)c2nc(SCc3cccc(C)c3)ncc2Cl)s1	·	–	–	–	·	?
CCN(CC)CCC(=O)c1ccc(F)cc1	–	–	–[11.4 µM]	?	–	–
COC(=O)c1cc(-c2ccc(C)o2)nc2ccccc12	–	–	–	32µM	?	–
O=C(NCc1ccc2c(c1)OCO2)c1ccc(N2C(=O)C3CCCCC3C2=O)cc1 (configuration not stated)	–	–	–	–	–	8.91µM
O=C(CCl)N(CCCNC(=O)C(F)(F)F)c1ccc([N+](=O)[O-])cc1	–	–	–	?	–	–
CC1(C)CC(=O)C(C(C2=C(O)CC(C)(C)CC2=O)c2ccc(O)c([N+](=O)[O-])c2)=C(O)C1	–	–	–	12.6µM	–	–
Cc1cc(NC(=O)CSc2ccc(-c3ccc(F)cc3)nn2)no1	–	–	–	–	7.1µM	–
COc1ccc(C(NC(=O)/C=C/c2ccco2)c2ccc(OC)cc2)cc1	–	–	–	25.1µM	?	–
Cc1cccc(CS(=O)(=O)c2ncc(Cl)c(C(=O)Nc3c(C)cccc3C)n2)c1	–	–	–	?	·	–
CCCCCCCC(=O)N/N=C/c1ccc([N+](=O)[O-])o1	–	–	–	?	–	?
O=C1S/C(=C\C=C\c2ccco2)C(=O)N1c1ccc(O)cc1	–	–	–	?	–	–
Cc1cc2c(cc1S(=O)(=O)Nc1cc(C(F)(F)F)cc(C(F)(F)F)c1)OCC(=O)N2	·	–	–	–	·	–
C=CCN1c2ccccc2C(=O)CS1(=O)=O	·	–	–	11.2µM	·	·
C=Nc1ccc(/C=C/c2ccnc3ccccc23)cc1	·	·	–	–	·	·
Cc1ccc(NC(=O)Cn2nc(-c3ccccc3Cl)ccc2=O)c(Br)c1	–	–	–	–	–	10µM
CCOc1ccc(CCNC(=O)/C=C/c2ccco2)cc1OCC	–	–	–	20µM	·	–
CC(C)Cc1nc(S(=O)(=O)c2ccc(Cl)cc2)c(N2CCOCC2)o1	–	–	–	8.9µM	–	–
C#CCOCCOCCOCCNc1nc(N2CCN(C(=O)[C@H](CCCCN)n3cc(CCCC)nn3)CC2)nc(N2CCN(C(=O)[C@H](Cc3ccc(O)cc3)n3cc(CCO)nn3)CC2)n1	·	–	–	14µM	–	–
Cc1ccc(S(=O)(=O)Nc2ccc(O)c(S(=O)(=O)c3ccc(C)cc3)c2)cc1	–	–	–	–	–	–
CCCCCCCOc1ccc(CC(=O)NO)cc1	·	·	–	–	·	·
CCOc1ccc(NC(=O)C(c2ccccn2)N(C(=O)CCl)c2ccc(OCC)cc2)cc1 (configuration not stated)	–	–	–	79µM	–	–
COc1ccc(Cn2nnnc2C(c2ccc(N(C)C)cc2)N2CCC(C(N)=O)CC2)cc1 (configuration not stated)	–	–	–	7.08µM	–	–
SMILES	GALK inhibitor	IDH1 R132H inh	TrxR1 substrate	rTrxR1 inhibitor	PKM2 activator	Apoferritin bind
CC1=C(C#N)C(=O)NC(=O)/C1=C/c1ccc(-c2ccc(S(N)(=O)=O)cc2)o1	–	–	–	8.9µM	–	–
Cc1c(C(=O)OC2CCCCC2)[nH]c2c1C(=O)CC(c1ccccc1Cl)C2 (configuration not stated)	·	–	–	–	·	–
CCN(CC)CCN(C(=O)CCS(=O)(=O)c1ccccc1)c1nc2c(C)cc(C)cc2s1	–	–	–	?	–	–
O=C(CCS(=O)(=O)c1ccc(Br)cc1)Nc1ccccn1	–	–	–	45µM	–	–
COc1cccc(/C=C/c2ccc3ccccc3[n+]2C)c1OC	·	·	–	–	·	·
Cc1cccc(-c2nc(CS(=O)CC(=O)NC3CCCC(C)C3C)c(C)o2)c1 (configuration not stated)	·	–	–	16µM	–	?
COc1ccc(S(=O)(=O)N(CCc2ccccc2)CC(=O)Nc2cc(C)ccc2C)cc1	·	–	–	–	·	–
Cc1ccc(-c2cc(C(=O)NCCCn3ccnc3)c3cc(Br)ccc3n2)o1	–	–	–	14µM	–	–
O=[N+]([O-])c1ccc(-c2cc3ccccc3[nH]2)cc1	·	·	–	–	·	·
Cc1ccc(/C=C/C(=O)Nc2ncc(C)s2)o1	–	–	–	40µM	–	–
Oc1ccc(CN2CCCCC2)c2cccnc12	–	–	–	–	–	–
O=S(=O)(Nc1ccc2c(c1)CCC2)c1cccs1	–	–	–	–	–	11µM
Cc1nc(NCCc2ccc(O)cc2)c2nnn(Cc3ccccc3)c2n1	–	–	–	–	–	16µM
O=C(OCC(=O)N1CCN(C(=O)c2ccco2)CC1)c1cc(-c2ccco2)nc2ccccc12	–	–	–	?	16µM	–
CCCC(=O)OCc1cnc(C)c2oc(=O)c(C(=O)Nc3cccc(C(F)(F)F)c3)cc12	·	–	–	–	·	?
Cc1ccnc2ccc(Br)cc12	·	·	–	–	·	·
CC(N=Cc1cc([N+](=O)[O-])ccc1O)c1ccccc1 (configuration not stated)	–	–	–	–	–	?
CS(=O)(=O)c1ncc(Cl)c(C(=O)Nc2ccc(N3CCOCC3)cc2)n1	–	–	–	10µM	–	–
COc1cc(NS(=O)(=O)c2cc3c(cc2C)NC(=O)CO3)cc(OC)c1	·	–	–	–	7.1µM	–
NC1C(N)C(N)C1N (configuration not stated)	·	·	–	–	·	·
Cc1ccc(C2=NOC(=O)/C2=C\c2ccccc2)cc1	·	–	–	3.98µM	·	·
c1ccc(CSc2ncnc3sccc23)cc1	–	–	–	–	?	?
O=C(CC(=O)Nc1ccccc1F)Nc1ccccc1F	–	–	–	89µM	·	–
Cc1ccc(N(Cc2cc3ccccc3[nH]c2=O)C(=O)c2cccc(Cl)c2)cc1	·	–	–	–	·	–
O=C(CC12CC3CC(CC(C3)C1)C2)N/N=C/c1ccc([N+](=O)[O-])o1	–	–	–	39.8µM	–	–
SMILES	GALK inhibitor	IDH1 R132H inh	TrxR1 substrate	rTrxR1 inhibitor	PKM2 activator	Apoferritin bind
CCOC(=O)Nc1ccc2c(c1)N(C(=O)CCN1CCOCC1)c1ccccc1S2=O (configuration not stated)	–	–	–	32µM	–	–
Cc1ccc(-c2c3c([nH]c(=S)c2C#N)CCCC3)o1	–	–	–	44.7µM	–	–
O=C(COc1ccccc1Cl)Nc1ccc(Cl)c(-c2nc3ccccc3o2)c1	·	–	–	–	·	–
Cc1ccc(SC[C@H](Cc2ccccc2)N2CC[C@@H](C(C)(C)C)CCC2=O)cc1	·	·	–	–	·	·
COCCNc1ccc(-c2nc(-c3ccncc3)no2)cc1[N+](=O)[O-]	·	–	–	–	·	–
Cc1ccc(/C=C/C(=O)NCc2ccc(S(N)(=O)=O)cc2)o1	–	–	–	15.8µM	–	–
O=C(N/C(C(=O)N1CCOCC1)=C(\Sc1ncccn1)c1ccccc1)c1ccccc1	–	–	–	50µM	–	–

Source: PubChem BioAssay (National Center for Advancing Translational Sciences (NCATS))
